Among the data in PubChem BioAssay AID589 (National Center for Advancing Translational Sciences (NCATS), 2007) are max dye-equivalent concentration values, retold here.

The whole screen tested about 59,000 compounds, of which about 6,200 (11%) were called active. About 9% were inconclusive and are not listed. Cut-off read from the data, not from the text of the source: active = max dye-equivalent concentration above about 10 nM; inconclusive = mostly about 1.1 nM to 9.6 nM; inactive = weaker than that. The full list was thinned out, with actives kept by preference.

The experiment can be described thus: qHTS Assay for Spectroscopic Profiling in 4-MU Spectral Region. The note with it: compound autofluorescence, 340/450 nm, 4-MU equivalents; stronger effect = higher value. The essentials: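 Compounds in 100 mM Tris, pH 8.0, sat 15 min at room temperature before fluorescence was read at 340 nm excitation/450 nm emission; a per-plate six-point 4-MU standard curve converted signals to dye-equivalent concentration at each compound concentration.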
As for `CCCCCN(C(=O)NC(=O)Nc1ccccc1C)S(C)(=O)=O`, the max dye-equivalent concentration entry was “inactive”.
With `CC(Nc1nc(N2CCCC2)nc2ccccc12)c1ccccc1` (stereo unspecified), the max dye-equivalent concentration was 150 nM (active).
The value for `COCc1nnc(NC(=O)CS(=O)(=O)Cc2ccccc2)s1` was “inactive”.
The value for `COc1ccc(CNC(=O)C2CCN(S(=O)(=O)N3CCOCC3)CC2)cc1` was “inactive”; that for `COc1ccc(-c2nc(SCC(=O)N3CCOCC3)n[nH]2)cc1` was “inactive”.
For `CSCCC(NS(=O)(=O)/C=C/c1ccccc1)C(=O)N1CCC(C)CC1` (stereo unspecified), the max dye-equivalent concentration entry is “inactive”.
Under `O=C(CCn1c(=S)[nH]c2ccccc2c1=O)NCCCN1CCCC1=O` stands “inactive”.
The value for `N#Cc1c2c(c(N3CCN(CCO)CC3)n3c1nc1ccccc13)CCCC2` was 26 nM (active); that for `Cc1cccc(OCc2nnc(SCn3nnc4ccccc4c3=O)o2)c1` was “inactive”.
Under `COc1ccc(CCn2c(=N)c(C(=O)NCc3ccco3)cc3c(=O)n4cccc(C)c4nc32)cc1` stands 11 nM (active).
Turning to `COc1ccc(-n2nnnc2SCC(=O)c2ccc(OC)c(OC)c2)cc1`, the max dye-equivalent concentration result is “inactive”.
Under `Nc1cc(=O)nc(SCc2ccccc2)n1Cc1ccco1` stands “inactive”; under `Fc1cc(F)c2nc(N3CCOCC3)sc2c1`, “inactive”.
Under `CC(C(=O)N1CCOCC1)N1c2cccc3cccc(c23)S1(=O)=O` (stereo unspecified) stands 74 nM (active).
Under `CCCCn1c(SCc2ncc(-c3ccccc3)o2)nc2cc(S(N)(=O)=O)ccc21` stands “inactive”.
Regarding `O=c1[nH]c(CSc2ncc(-c3ccc(F)cc3)n2Cc2ccco2)nc2ccccc12`, the max dye-equivalent concentration entry is “inactive”.
The value for `CCC(C(=O)NC1CCCC1)N(C(=O)c1snc(C(N)=O)c1N)c1ccc2c(c1)OCCO2` (stereo unspecified) was “inactive”; that for `Cc1nc2nc(CSc3nc4ccccc4s3)cc(=O)n2[nH]1` was “inactive”; that for `O=C(CCS(=O)(=O)Cc1ccccc1F)NCCCN1CCCCC1` was “inactive”.
Under `CCOc1ccc2[nH]c(=O)c(CN(CCCO)C(C)=O)cc2c1` stands 300 nM (active); under `O=C(c1ccccc1-c1ccccc1)N1CCOCC1`, “inactive”; under `CCOC(=O)c1[nH]cnc1C(=O)NC1CCCCC1`, “inactive”.
The value for `Cc1ccccc1-c1nc(N(C)Cc2ccco2)c2ccccc2n1` was “inactive”; that for `Cc1ccc2nc(NC3=NCN(CCc4ccccc4)CN3)nc(C)c2c1` was “inactive”; that for `Cc1nc2cnc(N3CCNCC3)nc2n(CCc2ccccc2)c1=O` was 49 nM (active).
On to `N#CCCN(CCC#N)c1nnc(-c2ccccc2)s1`, for which the max dye-equivalent concentration entry is “inactive”.
Under `COC(=O)c1c(NC(=O)CSc2nncs2)sc2c1CCCCC2` stands “inactive”.
As for `COc1ccc2[nH]c(=O)c(CN(CC3CCCO3)C(=O)Nc3ccccc3)cc2c1` (stereo unspecified), the max dye-equivalent concentration is 110 nM (active).
Under `CCOC(=O)CSc1nnc(CNc2ccc(F)cc2)o1` stands “inactive”.
The value for `Cn1c(SCC(=O)Nc2cccc(NC(=O)c3cccs3)c2)nnc1-c1ccncc1` was “inactive”; that for `CC(=O)Nc1ccc(S(=O)(=O)NCCc2ccccc2)cc1` was “inactive”.
The value for `O=C(Cc1c(F)cccc1Cl)N1CCN(C(=O)c2ccco2)CC1` was “inactive”.
Consider `COc1ccccc1C(=O)NCCn1cc(SCC(=O)NCc2ccco2)c2ccccc21`, for which the max dye-equivalent concentration entry is “inactive”.
On to `COc1cccc(-c2nc(Nc3ccncc3)c3ccccc3n2)c1`, for which the max dye-equivalent concentration result was “inactive”.
Under `Cc1cc2ccccc2n2c(SCC(=O)N3CCN(C(=O)c4ccco4)CC3)nnc12` stands “inactive”; under `COc1ccc(CC(=O)Nc2ccc(-c3nnc(-c4ccc(C)cc4)o3)cc2)cc1`, “inactive”; under `COCCNC(=O)C(c1ccc(C)o1)N(Cc1cccs1)C(=O)c1snc(C(N)=O)c1N` (stereo unspecified), 110 nM (active).
Turning to `CN1C(=O)C[C@H](c2ccccc2)C1=O`, the max dye-equivalent concentration entry was “inactive”.
Under `CCOC(=O)N1CCN(C(=O)CNC(=O)Cc2ccc(Cl)cc2)CC1` stands “inactive”; under `CO[C@@H]1/C=C\O[C@]2(C)Oc3c(C)c(O)c4c(O)c(c(CN(C)C)c(O)c4c3C2=O)NC(=O)/C(C)=C\C=C[C@@H](C)[C@@H](O)[C@H](C)[C@@H](O)[C@H](C)[C@H](OC(C)=O)[C@@H]1C`, “inactive”.
The value for `c1ccc(CSc2nnc(-c3ccco3)n2Cc2ccccc2)cc1` was “inactive”.
`CC1Oc2ccccc2N(Cc2cccnc2)C1=O` (stereo unspecified): the max dye-equivalent concentration entry was “inactive”.
In the case of `O=C(Nc1ccc(-c2nnc(-c3ccccc3)o2)cc1)c1ccc(Br)o1`, the max dye-equivalent concentration was 37 nM (active).
The value for `Cc1ccc(S(=O)(=O)NC(=O)NN2C[C@H]3CCC[C@@H]3C2)cc1` was “inactive”; that for `O=C(c1cccc2ccccc12)N1CCN(c2ccccc2F)CC1` was “inactive”; that for `Nc1ccc(SCCN2C(=O)c3ccccc3C2=O)cc1` was “inactive”.
Under `O=C(OCC(=O)N1CCN(C(=O)c2ccco2)CC1)c1ccccc1Cc1ccccc1` stands “inactive”; under `CCN(CC)S(=O)(=O)c1ccc2nc(COC(=O)c3n[nH]c4ccccc34)[nH]c2c1`, “inactive”.
The value for `COc1cc(NS(=O)(=O)c2ccc(NC(C)=O)cc2)cc(OC)c1` was “inactive”; that for `CCn1c(=N)c(S(=O)(=O)c2ccc(F)cc2)cc2c(=O)n3ccccc3nc21` was 590 nM (active).
Turning to `CCOC(=O)c1[nH]c2ccc(C)cc2c1N=C(C)N(C)C`, the max dye-equivalent concentration was 31 nM (active).
The value for `O=C(NC1(C(F)(F)F)N=C2SCCN2C1=O)c1ccco1` (stereo unspecified) was “inactive”.
As to `CCOC(=O)c1c(C)oc2ccc(OCC(=O)N(CC)CC)cc12`, the max dye-equivalent concentration result was “inactive”.
The value for `CCOc1cccc(NC(=O)C2CCCN(S(=O)(=O)c3ccc(OC)cc3)C2)c1` (stereo unspecified) was “inactive”; that for `COc1cccc(OCC(=O)Nc2ccccc2C(N)=O)c1` was “inactive”; that for `O=C(NCCCN1CCN(c2ccccc2F)CC1)C1CCC(=O)N1C1CCCCC1` (stereo unspecified) was “inactive”.
